# Results as given in paper PMC11062922 (Nature Chemical Biology, 2023).
# Where two headings read alike, the source gives them in different places.
# Legend:
# Parameters in all cases: species or system human, MV4-11 + K-562 + COLO205 + SK-N-BE2 + OVCAR-8
# ATM = details: read-out: apparent Kd, n = 1
# CDC42 = details: read-out: apparent Kd; compound concentrations: 100 nM and 1000 nM (sheet 'Samples'), CATDS: 0.120707875604042; n = 1
# MTOR = details: read-out: apparent Kd; compound concentrations: 100 nM and 1000 nM (sheet 'Samples'), CATDS: 0.13183909981737599; n = 1
# PIK3CA = details: read-out: apparent Kd, compound concentrations: 100 nM and 1000 nM (sheet 'Samples'), n = 1
# PIK3CD = details: read-out: apparent Kd; compound concentrations: 100 nM and 1000 nM (sheet 'Samples'), CATDS: 0.39108548114929897; n = 1
# PKN3 = details: read-out: apparent Kd; compound concentrations: 100 nM and 1000 nM (sheet 'Samples'), CATDS: 0.11684999356733999; n = 1
# FLT4 = details: read-out: apparent Kd, compound concentrations: 100 nM and 1000 nM (sheet 'Samples'), n = 1
# MYLK3 = details: read-out: apparent Kd, compound concentrations: 100 nM and 1000 nM (sheet 'Samples'), n = 1
# TTN = details: read-out: apparent Kd; compound concentrations: 100 nM and 1000 nM (sheet 'Samples'), CATDS: 0.28618499292255201; n = 1
# AURKA = details: read-out: apparent Kd; compound concentrations: 100 nM and 1000 nM (sheet 'Samples'), CATDS: 7.2357375689978506E-2; n = 1
# AURKB = details: read-out: apparent Kd; compound concentrations: 100 nM and 1000 nM (sheet 'Samples'), CATDS: 8.33802174361232E-2; n = 1
# BTK = details: read-out: apparent Kd; compound concentrations: 100 nM and 1000 nM (sheet 'Samples'), CATDS: 2.7906188232160099E-2; n = 1
# CDK6 = details: read-out: apparent Kd; compound concentrations: 100 nM and 1000 nM (sheet 'Samples'), CATDS: 2.6039683989772199E-2; n = 1
# DDR1 = details: read-out: apparent Kd; compound concentrations: 100 nM and 1000 nM (sheet 'Samples'), CATDS: 3.3765649508464002E-2; n = 1
# DDR2 = details: read-out: apparent Kd; compound concentrations: 100 nM and 1000 nM (sheet 'Samples'), CATDS: 2.4811754642975199E-2; n = 1
# EPHA1 = details: read-out: apparent Kd; compound concentrations: 100 nM and 1000 nM (sheet 'Samples'), CATDS: 5.8966427250755599E-2; n = 1
# EPHA2 = details: read-out: apparent Kd; compound concentrations: 100 nM and 1000 nM (sheet 'Samples'), CATDS: 2.87381973097037E-2; n = 1
# EPHA5 = details: read-out: apparent Kd; compound concentrations: 100 nM and 1000 nM (sheet 'Samples'), CATDS: 2.6468271871748401E-2; n = 1
# EPHA7 = details: read-out: apparent Kd; compound concentrations: 100 nM and 1000 nM (sheet 'Samples'), CATDS: 2.4521911619802599E-2; n = 1
# EPHB1 = details: read-out: apparent Kd; compound concentrations: 100 nM and 1000 nM (sheet 'Samples'), CATDS: 4.12835328689228E-2; n = 1
# EPHB3 = details: read-out: apparent Kd; compound concentrations: 100 nM and 1000 nM (sheet 'Samples'), CATDS: 2.2990547954998001E-2; n = 1
# EPHB4 = details: read-out: apparent Kd; compound concentrations: 100 nM and 1000 nM (sheet 'Samples'), CATDS: 2.6241533264211699E-2; n = 1
# EPHB6 = details: read-out: apparent Kd; compound concentrations: 100 nM and 1000 nM (sheet 'Samples'), CATDS: 2.2781408813982901E-2; n = 1
# FGFR1 = details: read-out: apparent Kd; compound concentrations: 100 nM and 1000 nM (sheet 'Samples'), CATDS: 3.1616918928168397E-2; n = 1
# GSK3A = details: read-out: apparent Kd, compound concentrations: 100 nM and 1000 nM (sheet 'Samples'), n = 1
# GSK3B = details: read-out: apparent Kd, compound concentrations: 100 nM and 1000 nM (sheet 'Samples'), n = 1
# IRAK1 = details: read-out: apparent Kd; compound concentrations: 100 nM and 1000 nM (sheet 'Samples'), CATDS: 2.4333511791148201E-2; n = 1
# MAP3K5 = details: read-out: apparent Kd; compound concentrations: 100 nM and 1000 nM (sheet 'Samples'), CATDS: 2.5132787541446201E-2; n = 1
# MAP3K6 = details: read-out: apparent Kd; compound concentrations: 100 nM and 1000 nM (sheet 'Samples'), CATDS: 2.24428147169137E-2; n = 1
# PAK4 = details: read-out: apparent Kd; compound concentrations: 100 nM and 1000 nM (sheet 'Samples'), CATDS: 2.7893369435470699E-2; n = 1
# PDGFRB = details: read-out: apparent Kd, n = 1
# PLK4 = details: read-out: apparent Kd; compound concentrations: 100 nM and 1000 nM (sheet 'Samples'), CATDS: 9.4443768096787298E-2; n = 1
# PTK2 = details: read-out: apparent Kd; compound concentrations: 100 nM and 1000 nM (sheet 'Samples'), CATDS: 0.104516847999243; n = 1
# RET = details: read-out: apparent Kd, n = 1
# SLK = details: read-out: apparent Kd; compound concentrations: 100 nM and 1000 nM (sheet 'Samples'), CATDS: 2.57372154872102E-2; n = 1
# STK10 = details: read-out: apparent Kd; compound concentrations: 100 nM and 1000 nM (sheet 'Samples'), CATDS: 4.1679333810588297E-2; n = 1
# TEC = details: read-out: apparent Kd; compound concentrations: 100 nM and 1000 nM (sheet 'Samples'), CATDS: 3.46380925591862E-2; n = 1
# TGFBR1 = details: read-out: apparent Kd; compound concentrations: 100 nM and 1000 nM (sheet 'Samples'), CATDS: 3.4751131583425202E-2; n = 1
# TNK1 = details: read-out: apparent Kd; compound concentrations: 100 nM and 1000 nM (sheet 'Samples'), CATDS: 3.18258683294073E-2; n = 1
# AKT3 = details: read-out: apparent Kd; compound concentrations: 100 nM and 1000 nM (sheet 'Samples'), CATDS: 0.228798391958558; n = 1
# FLT3 = details: read-out: apparent Kd; compound concentrations: 100 nM and 1000 nM (sheet 'Samples'), CATDS: 0.41420685455441397; n = 1
# CHEK1 = details: read-out: apparent Kd; compound concentrations:100 nM and 1000 nM (sheet 'Samples'); n = 1
# GRK6 = details: read-out: apparent Kd; compound concentrations:100 nM and 1000 nM (sheet 'Samples'); n = 1
# RPS6KA6 = details: read-out: apparent Kd; compound concentrations:100 nM and 1000 nM (sheet 'Samples'); n = 1
# GAK = details: read-out: apparent Kd; compound concentrations: 100 nM and 1000 nM (sheet 'Samples'), CATDS: 0.73237388981335505; n = 1
# NLK = details: read-out: apparent Kd; compound concentrations: 100 nM and 1000 nM (sheet 'Samples'), CATDS: 0.15655838953280801; n = 1
# RIPK2 = details: read-out: apparent Kd; compound concentrations: 100 nM and 1000 nM (sheet 'Samples'), CATDS: 0.226668000101196; n = 1
# AP1G1 = details: read-out: apparent Kd; compound concentrations:100 nM and 1000 nM (sheet 'Samples'); n = 1
# [1] = compound concentrations:100 nM and 1000 nM (sheet 'Samples')
smiles,measurement,setting,value
Fc1ccc(-c2c(-c3ccncc3)nc3n2CCS3)cc1 [SKF-86055],potency estimated from few doses,"ATM; compound concentrations: 100 nM and 1000 nM (sheet 'Samples'), CATDS: 0.230066198267698",0.174 µM
same,potency estimated from few doses,CDC42,0.94 µM
same,potency estimated from few doses,MTOR,0.688 µM
same,potency estimated from few doses,PIK3CA; CATDS: 0.214179011469951,0.201 µM
same,potency estimated from few doses,PIK3CD,0.0713 µM
same,potency estimated from few doses,PKN3,1.07 µM
Cc1cnc(N)c(/C=C/c2cncc(C(=O)NCCc3ccc(Cl)cc3Cl)c2)c1.Cl [GSK190937A],potency estimated from few doses,"ATM; compound concentrations: 100 nM and 1000 nM (sheet 'Samples'), CATDS: 1",0.186 µM
CCN(CC)S(=O)(=O)c1ccc(OC)c(Nc2ncc(-c3ccccc3)o2)c1 [GW572401X],potency estimated from few doses,"ATM; compound concentrations: 100 nM and 1000 nM (sheet 'Samples'), CATDS: 0.38559803360956002",0.233 µM
same,potency estimated from few doses,FLT4; CATDS: 0.25804604622039201,0.495 µM
same,potency estimated from few doses,MYLK3; CATDS: 0.16564230425287901,1.94 µM
same,potency estimated from few doses,TTN,0.399 µM
CC(=O)Nc1ccc2c(c1)C(c1ccccc1Cl)=Nc1c(n[nH]c1C)N2 [RO0281752-000],potency estimated from few doses,AURKA,0.151 µM
same,potency estimated from few doses,AURKB,0.121 µM
same,potency estimated from few doses,BTK,1.08 µM
same,potency estimated from few doses,CDK6,1.32 µM
same,potency estimated from few doses,DDR1,0.658 µM
same,potency estimated from few doses,DDR2,1.54 µM
same,potency estimated from few doses,EPHA1,0.213 µM
same,potency estimated from few doses,EPHA2,0.992 µM
same,potency estimated from few doses,EPHA5,1.26 µM
same,potency estimated from few doses,EPHA7,1.6 µM
same,potency estimated from few doses,EPHB1,0.421 µM
same,potency estimated from few doses,EPHB3,2.02 µM
same,potency estimated from few doses,EPHB4,1.29 µM
same,potency estimated from few doses,EPHB6,2.09 µM
same,potency estimated from few doses,FGFR1,0.772 µM
same,potency estimated from few doses,FLT4; CATDS: 7.7146870041813295E-2,0.136 µM
same,potency estimated from few doses,GSK3A; CATDS: 2.5407151234935001E-2,1.43 µM
same,potency estimated from few doses,GSK3B; CATDS: 2.45501369034281E-2,1.6 µM
same,potency estimated from few doses,IRAK1,1.65 µM
same,potency estimated from few doses,MAP3K5,1.48 µM
same,potency estimated from few doses,MAP3K6,2.22 µM
same,potency estimated from few doses,PAK4,1.08 µM
same,potency estimated from few doses,"PDGFRB; compound concentrations: 100 nM and 1000 nM (sheet 'Samples'), CATDS: 2.3035756841704998E-2",2 µM
same,potency estimated from few doses,PLK4,0.1 µM
same,potency estimated from few doses,PTK2,0.0864 µM
same,potency estimated from few doses,"RET; compound concentrations: 100 nM and 1000 nM (sheet 'Samples'), CATDS: 0.104878429822753",0.086 µM
same,potency estimated from few doses,SLK,1.37 µM
same,potency estimated from few doses,STK10,0.413 µM
same,potency estimated from few doses,TEC,0.62 µM
same,potency estimated from few doses,TGFBR1,0.615 µM
same,potency estimated from few doses,TNK1,0.76 µM
Cc1c(C2=C(c3cn(C)c4ccccc34)C(=O)NC2=O)c2ccccc2n1C [RO0317777-000],potency estimated from few doses,"ATM; compound concentrations: 100 nM and 1000 nM (sheet 'Samples'), CATDS: 0.73643038354307599",0.0201 µM
same,potency estimated from few doses,GSK3A; CATDS: 0.20080889855539999,0.343 µM
same,potency estimated from few doses,GSK3B; CATDS: 0.19196654372997399,0.397 µM
same,potency estimated from few doses,PIK3CA; CATDS: 0.224567790498646,0.247 µM
CS(=O)(=O)Nc1ccc(N/C=C2\C(=O)Nc3ccccc32)cc1 [GW278681X],potency estimated from few doses,AKT3,1.78 µM
same,potency estimated from few doses,FLT3,0.358 µM
same,potency estimated from few doses,MYLK3; CATDS: 0.45144948525054202,0.306 µM
COc1cc(Nc2cnc(C#N)c(O[C@H](C)CN(C)C)n2)ncc1-c1cnn(C)c1 [CCT244747],potency estimated from few doses,ATM; [1],0.179 µM
same,potency estimated from few doses,CHEK1,0.0397 µM
same,potency estimated from few doses,GRK6,1.23 µM
same,potency estimated from few doses,PDGFRB; [1],1.49 µM
same,potency estimated from few doses,RET; [1],0.112 µM
same,potency estimated from few doses,RPS6KA6,0.46 µM
COc1cc(Nc2ccnc3ccc(Br)cc23)cc(OC)c1OC [CA93.0],potency estimated from few doses,"ATM; compound concentrations: 100 nM and 1000 nM (sheet 'Samples'), CATDS: 0.26072592490086599",0.205 µM
same,potency estimated from few doses,GAK,0.0227 µM
same,potency estimated from few doses,NLK,1.5 µM
same,potency estimated from few doses,RIPK2,0.311 µM
COc1cccc(OC)c1C(=O)Nc1cccc(-c2nn3ccccc3c2-c2ccnc(Nc3cccc(F)c3)n2)c1 [GSK361065A],potency estimated from few doses,AP1G1,0.895 µM
